Where “and” joins values, the source holds several entries; their conditions need not be identical. Identical values can stand only once. Inconclusive results are not listed. A structure can be active in one record and inactive in another. Calls of active or inactive are those of the source. Calls follow the shape of the dose curve; as a rule, active = well fitted curve in the direction sought with a large enough effect; inconclusive = small, poorly fitted or top-dose-only effect, or another doubt; inactive = no such curve, though single readings can be large; an effect the other way counts as inactive or inconclusive.
Tests used:
[1] = Primary qHTS for inhibitors of nuclear receptor binding SET domain protein 2 (NSD2) in an isogenic RCH-ACV NSD2 p.E1099K mutant (9B) (AID 1645876); settings: RCH-ACV NSD2 E1099K (9B) viability, CellTiter-Glo, 72 h; series mostly up to 44.9 µM
[2] = Primary qHTS for inhibitors of nuclear receptor binding SET domain protein 2 (NSD2) in an RCH-ACV wild type WT cells (2C) (AID 1645877); settings: RCH-ACV (leukaemia line) NSD2 WT (2C) viability, CellTiter-Glo, 72 h; series mostly up to 44.9 µM
Also: nearly all actives have a fitted effect of over 70% in size.
Potency is read from the fitted curve at half-maximal effect.

**Q.** For `COc1cc(F)c(F)c(Nc2ccc(I)cc2F)c1NS(=O)(=O)C1(C[C@H](O)CO)CC1`, which Potency [1] is on record?
**A.** 18.3 µM (active) and 20.9 µM (active)

**Q.** And the Potency [2]?
**A.** 25.8 µM (active) and 20.9 µM (active)

**Q.** With `CCCS(=O)(=O)Nc1ccc(F)c(C(=O)c2c[nH]c3ncc(-c4ccc(Cl)cc4)cc23)c1F` as the compound, how does the Potency [1] read?
**A.** 18.4 µM (active) and inactive

**Q.** What about the Potency [2] of the same compound?
**A.** 16.4 µM (active) and inactive

**Q.** With `COc1ccc(-c2ccc3c(N4CCOCC4)nc(N4C[C@@H](C)O[C@@H](C)C4)nc3n2)cc1CO` as the compound, how does the Potency [1] read?
**A.** 662 nM (active)

**Q.** What about the Potency [2] of the same compound?
**A.** inactive

— PubChem BioAssay (NCATS)
